Shown are actives, neighbours in structure and some others; about 21% of the full set was active somewhere.
Pf growth 96h – Primary qHTS for delayed death inhibitors of the malarial parasite plastid, 96 hour incubation; P. falciparum luciferase reporter growth, 96 h; Potency, µM (series often up to 28.7 µM), for inactives: at the highest dose activity change, negative = inhibition, hits mostly inhibitors; 320,000 tested, 6.9% active; note: potency is the fitted concentration of half-maximal effect; % is set by controls: 0 for no effect and ±100 for the full control effect
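Erythrocytes infected with luciferase-expressing P. falciparum were dispensed at 2% hematocrit and 0.05% parasitemia (final), then incubated with compounds 96 hours at 37 C in 5% CO2. Luminescence after detection reagent addition reported growth.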
CHX counter – Cycloheximide Counterscreen for Small Molecule Inhibitors of Shiga Toxin; cell reporter, cycloheximide protein synthesis inhibition counterscreen; max response, %; 300,000 tested, 12% active; AID 2314, 2010; in the data active = max response mostly above about 13%, no sharp cut-off; inactive = mostly below about 14%; note: read at 38.3 µM for the half of the compounds with a filed dose; 0% is about no effect
Shiga inhibitor – A qHTS for Small Molecule Inhibitors of Shiga Toxin; Vero cells, Shiga toxin protein synthesis inhibition reporter; 290,000 tested, 9.2% active; AID 2315, 2010; inhibition, % at 38.7 µM; in the data active = inhibition mostly above about 28%, no sharp cut-off; inactive = mostly below about 43%; note: 0% is about no effect
Pf growth 48h – Primary qHTS for delayed death inhibitors of the malarial parasite plastid, 48 hour incubation; P. falciparum luciferase growth in erythrocytes, 48 h; 310,000 tested, 5.9% active; Potency, µM (series often up to 28.7 µM), for inactives: at the highest dose activity change, negative = inhibition, hits mostly inhibitors; note: potency is the fitted concentration of half-maximal effect; % is set by controls: 0 for no effect and ±100 for the full control effect
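Read-out is firefly luciferase luminescence from an integrated reporter in P. falciparum, so falling signal marks reduced parasite growth. Infected erythrocytes were at 2% hematocrit and 0.1% parasitemia (final) in Albumax-supplemented RPMI 1640.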
* hit, by the source's call. Unless noted, calls come from the whole dose curve; as a rule, active = well fitted inhibition curve with a large enough effect; inconclusive = small, poorly fitted or top-dose-only effect, or another doubt; inactive = no such curve, though single readings can be large or run the other way.

Screening Cc1cc(NC(=O)COC(=O)CNC(=O)c2cccs2)c([N+](=O)[O-])cc1C returned Pf growth 96h -3.9% and Pf growth 48h 12.2%.
Screening O=C(Nc1ccccc1)C1C2CCC3C(CCC21)C3(Cl)Cl (stereo not given) returned Pf growth 96h 21.4%, CHX counter 1.6, Shiga inhibitor -5.2 and Pf growth 48h inconclusive.
`O=C(Nc1ccc(F)cc1)Oc1ccc[nH]c1=O` gave Pf growth 96h 42.7%, CHX counter 16.0*, Shiga inhibitor 24.3* and Pf growth 48h 26.4%.
O=C(Nc1cccc(Cl)c1)C1C2CCC3C(CCC21)C3(Cl)Cl (stereo not given) was read as Pf growth 96h inconclusive, CHX counter 12.6, Shiga inhibitor -11.3 and Pf growth 48h 9.28µM*.
For CCC(=O)Nc1ccc(Nc2ccccc2)cc1 the results were Pf growth 96h -18.4%, CHX counter 15.7*, Shiga inhibitor 33.6* and Pf growth 48h inconclusive.
Screening Cc1ccc2nc(-c3ccccc3)cc(C(=O)N3CC(C)OC(C)C3)c2c1 (stereo not given) returned Pf growth 96h inconclusive and Pf growth 48h 10.4µM*.
O=C(Nc1sc2c(c1C(=O)O)CCCC2)c1ccc(Cl)cc1 was read as Pf growth 96h -8.3%, CHX counter 18.8*, Shiga inhibitor 28.8 and Pf growth 48h 55.8%.
Screening Cc1ccc(N2CCN(S(=O)(=O)c3ccc(F)c(C)c3)CC2)c(C)c1 returned CHX counter -2.9, Shiga inhibitor -4.2 and Pf growth 48h -1.7%.
O=C(NCCCN1CCOCC1)c1ccc(Cl)cc1Cl was read as Pf growth 96h 75.3%, CHX counter 17.3*, Shiga inhibitor 23.1 and Pf growth 48h inconclusive.
Screening Cn1cncc1C(=O)c1ccccc1 returned Pf growth 96h 16.4%, CHX counter 12.2, Shiga inhibitor 66.2 and Pf growth 48h 7.4%.
Cc1cc(NC(=O)CSc2nnnn2C2CCCC2)no1 was read as Pf growth 96h 7.38µM*, CHX counter -1.2, Shiga inhibitor -8.0 and Pf growth 48h 14.9%.
Screening Cc1ccc(N(CC(=O)N2CCN(c3ccccc3F)CC2)S(=O)(=O)c2c(C)noc2C)cc1 returned Pf growth 96h 9.28µM*, CHX counter 2.8, Shiga inhibitor -2.0 and Pf growth 48h inconclusive.
For COc1ccc(NC(=S)N(CCN2CCOCC2)Cc2ccccc2F)cc1 the results were Pf growth 96h inconclusive, CHX counter 0.2, Shiga inhibitor 17.6 and Pf growth 48h inconclusive.
Screening CCOc1ccc2oc(C(=O)N3CCN(Cc4ccccc4)CC3)c(C)c2c1 returned Pf growth 96h -31.4%, CHX counter 0.4, Shiga inhibitor -8.9 and Pf growth 48h -23.4%.
Screening CC1CC1C(=O)Nc1ccc(-c2ccccc2)cc1 (stereo not given) returned Pf growth 96h 13.1µM*, CHX counter 44.8*, Shiga inhibitor 82.6* and Pf growth 48h -12.1%.
For CCOC(=O)CN1C(=O)C(Sc2n[nH]c(-c3ccc(O)cc3)n2)CCc2ccccc21 (stereo not given) the results were Pf growth 96h inconclusive, CHX counter -2.2 and Shiga inhibitor -7.6.
COc1ccccc1N1CCN(C2CCCN(Cc3ccc(Cl)cc3)C2)CC1 (stereo not given) was read as Pf growth 96h 13.1µM*, CHX counter -3.2, Shiga inhibitor -8.9 and Pf growth 48h -15.7%.
Screening CC(Cc1cccs1)NC(=S)Nc1ccc(Cl)c(Cl)c1 (stereo not given) returned Pf growth 96h inconclusive, CHX counter 10.8, Shiga inhibitor active and Pf growth 48h -3.0%.
Screening CCCNC(=S)N(Cc1ccccc1)Cc1nc2ccccc2c(=O)[nH]1 returned Pf growth 96h inconclusive, CHX counter -1.1, Shiga inhibitor -11.2 and Pf growth 48h -12.2%.
`CC(=O)NC1(c2ccccc2)CCN(CC(=O)N2CCC(C)CC2)CC1` gave Pf growth 96h 34.2%, CHX counter -2.3, Shiga inhibitor -4.1 and Pf growth 48h 5.5%.
For CC(C)CC(=O)NC(Nc1ccccc1F)C(Cl)(Cl)Cl (stereo not given) the results were Pf growth 96h 10.4µM*, CHX counter -2.8, Shiga inhibitor -10.1 and Pf growth 48h -5.3%.
`O=C(O)CC1c2ccccc2C=Cc2ccccc21` gave Pf growth 96h 99.4% and Pf growth 48h -4.4%.
For Nc1nnc(SCC(=O)OCC(=O)NC2CCCCC2)s1 the results were Pf growth 96h 15.1%, CHX counter 9.7, Shiga inhibitor -3.7 and Pf growth 48h -18.9%.
N/C(=N\OC(=O)c1ccco1)c1ccc(Br)cc1 was read as Pf growth 96h 86.7%, CHX counter 38.7*, Shiga inhibitor 95.0* and Pf growth 48h 45.0%.
For O=C(COC(=O)c1cccc(Br)c1)NCCC1=CCCCC1 the results were Pf growth 96h -16.2%, CHX counter -3.5, Shiga inhibitor 17.0 and Pf growth 48h 31.7%.
`CC1(C)Oc2ccc(C(=O)Nc3ccccc3F)cc2N(CC(=O)N2CCOCC2)C1=O` gave Pf growth 96h inconclusive, CHX counter 12.4*, Shiga inhibitor 48.3 and Pf growth 48h 21.7%.
For O=S(=O)(c1ccc(Cl)c(C(F)(F)F)c1)N1CCN(CC(O)COc2ccccc2F)CC1 (stereo not given) the results were Pf growth 96h inconclusive, CHX counter -6.1, Shiga inhibitor -14.1 and Pf growth 48h inconclusive.
COC(=O)c1cc(S(=O)(=O)N2CCC(c3cc(OC)ccc3OC)C2)c[nH]1 (stereo not given) was read as Pf growth 96h 13.1µM*, CHX counter -2.0, Shiga inhibitor 1.1 and Pf growth 48h 0.0%.
Screening O=C(CC1C(=O)NCCN1Cc1ccc(F)cc1)NCCOc1cccnc1 (stereo not given) returned Pf growth 96h inconclusive, CHX counter -0.8, Shiga inhibitor -3.3 and Pf growth 48h -23.3%.
COc1cccc(/C=N/n2c(-c3cc(C)[nH]n3)n[nH]c2=S)c1O was read as Pf growth 96h 40.1%, CHX counter 21.1, Shiga inhibitor 0.8 and Pf growth 48h 34.0%.
For Cn1c(N=Nc2ccccc2)nc2ccccc21 the results were Pf growth 96h 0.262µM*, CHX counter 40.3, Shiga inhibitor 14.3 and Pf growth 48h 0.738µM*.
For CCN(CC)CC(=O)Nc1sc(C)cc1C(=O)c1ccc(C)cc1 the results were Pf growth 96h -23.7%, CHX counter -2.9, Shiga inhibitor -8.9 and Pf growth 48h inconclusive.
For COc1ccc(C(=O)Nc2ccc(N3CCN(C)CC3)cc2)cc1 the results were Pf growth 96h 0.0928µM*, CHX counter 47.9* and Pf growth 48h 107.4%.
Screening C=CCNC(=S)N/N=C/c1ccc(C)cc1C returned Pf growth 96h inconclusive, CHX counter 22.0, Shiga inhibitor 28.6 and Pf growth 48h 10.4µM*.
`CN(C(=O)CSc1nnnn1C)C1(C#N)CCCCC1` gave Pf growth 96h 22.2% and Pf growth 48h -11.2%.
CC1=C(C(N)=O)C(c2ccccn2)n2nc(SCc3ccccc3Cl)nc2N1 (stereo not given) was read as Pf growth 96h 3.2%, CHX counter -4.0, Shiga inhibitor -5.5 and Pf growth 48h -19.9%.
Cc1ccccc1Cn1c(-c2cncs2)nc2ccccc21 was read as Pf growth 96h 14.3%, CHX counter 7.7, Shiga inhibitor 38.9 and Pf growth 48h 1.47µM*.

Screens as filed in PubChem.
